Reference: the supplement of paper PMC6522484
± gives the standard deviation of the averaged measurements.

Legend:
DLD1 [1] = experiment: cell viability (CellTiter-Glo) relative to plate median (fraction of plate median); higher = more viable cells; conditions: 5 µM; treatment time 24 h; reporter: 7TFP
In short: (§1)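 Colorectal cancer lines with stably integrated lentiviral TCF/Wnt firefly luciferase reporters received library compounds at a final 5 µM, 24 h after seeding into 384-well plates, for a 24 h exposure. Reported figures are plate-median-normalised firefly luciferase or CellTiterGlo luminescence per well. They average two independent replicates.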

HCT116 = experiment: as above; conditions: 5 µM; treatment time 24 h; reporter: TCF4/Wnt
In short: as §1

SW480 [2] = experiment: as above; conditions: 5 µM; treatment time 24 h; reporter: 7TFP
In short: as §1

DLD1 [3] = experiment: TCF/Wnt firefly luciferase reporter signal relative to plate median (fraction of plate median); higher = higher Wnt reporter signal; conditions: 5 µM; treatment time 24 h; reporter: 7TFP
In short: as §1

SW480 [4] = experiment: as above; conditions: 5 µM; treatment time 24 h; reporter: 7TFP
In short: as §1

Row | SMILES | cell viability (DLD1 [1]) | cell viability (HCT116) | cell viability (SW480 [2]) | TCF/Wnt firefly luciferase reporter signal (DLD1 [3]) | TCF/Wnt firefly luciferase reporter signal (SW480 [4])
1 | C[C@@H]1CC[C@@]23CCC4(C)[C@@](C=CC5[C@@]6(C)CC[C@H](O)C(C)(C)C6CC[C@]54C)(OC2=O)C3[C@H]1C (stereo not given in full) | 1.025 ± 0.0071 | 1.04 ± 0.028 | 0.993 ± 0.0042 | 1.06 ± 0.18 | 0.994 ± 0.023
2 | COc1cc(C)cc2ccc(-c3ccc4c(c3O)[C@@H](C)N[C@H](C)C4)c(O)c12 | 1.17 ± 0.19 | 1.04 ± 0.077 | 1.05 ± 0.021 | 1.05 | 1.015 ± 0.0071
3 | O=C([O-])[C@H]1/C(=C/CO)O[C@@H]2CC(=O)N21.[Li+] | 1.045 ± 0.0071 | 1.04 ± 0.064 | 1.02 ± 0.049 | 1.04 ± 0.092 | 1.125 ± 0.0071
4 | CC(C)CC(NC(=O)OCC1c2ccccc2-c2ccccc21)C(=O)O (stereo in doubt) | 1.06 ± 0.057 | 0.996 ± 0.035 | 1.01 ± 0.021 | 0.979 ± 0.027 | 1.02 ± 0.029
5 | O=C1C=CC(=C(c2ccc(O)cc2)c2ccc(O)cc2)C=C1 | 0.99 ± 0.057 | 0.944 ± 0.018 | 1.01 ± 0.035 | 0.851 ± 0.038 | 0.93 ± 0.099
6 | CS(=O)(=O)Nc1ccc([N+](=O)[O-])cc1Oc1ccccc1 | 1.02 ± 0.021 | 0.967 ± 0.089 | 0.978 ± 0.018 | 1.01 ± 0.022 | 0.981 ± 0.028
7 | Cc1cc(=O)c2c(O)cc(O)c(C)c2o1 | 0.906 ± 0.061 | 0.873 ± 0.034 | 0.9105 ± 0.0035 | 1.25 ± 0.26 | 1.02 ± 0.039
8 | CCOC(=O)c1ccc(O)cc1 | 0.925 ± 0.019 | 0.89 ± 0.056 | 1.004 ± 0.0078 | 1.01 | 0.998 ± 0.059
9 | COc1cc(/C=C/C(=O)O)cc(OC)c1OC | 0.983 ± 0.016 | 0.961 ± 0.015 | 0.903 ± 0.056 | 0.827 ± 0.072 | 0.972 ± 0.0028
10 | CC(=O)N1CCCC(N)C1=O (stereo not given) [N-Acetyl-3-amino-2-piperidinon] | 0.974 ± 0.079 | 0.871 ± 0.021 | 0.946 ± 0.015 | 0.821 ± 0.13 | 0.851 ± 0.044
11 | COc1cc2c(cc1OC)-c1cc3ccc(OC)c(OC)c3c[n+]1CC2 | 0.983 ± 0.067 | 0.896 ± 0.16 | 0.949 ± 0.054 | 1.105 ± 0.0071 | 1.01 ± 0.073
12 | O=C(O)c1cc(O)c(=O)c2c(O)c(O)ccc2c1 | 1.02 ± 0.028 | 1.04 ± 0.12 | 1.01 ± 0.035 | 1.05 ± 0.035 | 1.02 ± 0.021
13 | O=C1CC2(CCCC2)CC(=O)N1CCCCN1CCN(c2ncccn2)CC1 | 1.02 ± 0.028 | 0.895 ± 0.14 | 0.995 ± 0.021 | 1.07 ± 0.078 | 1.08 ± 0.021
14 | COc1ccc(-c2cc(=O)c3ccccc3o2)cc1OC | 1.07 ± 0.05 | 1.01 | 1.06 ± 0.057 | 0.906 ± 0.0099 | 1.03 ± 0.035
15 | CN(C)CCCO[C@@H]1[C@H]2OC(C)(C)O[C@H]2O[C@@H]1[C@H](O)CO | 1.04 ± 0.06 | 0.9935 ± 0.0064 | 0.96 ± 0.038 | 0.998 ± 0.14 | 0.972 ± 0.029
16 | CCCNCC(O)COc1ccccc1C(=O)CCc1ccccc1 (stereo not given) | 0.96 ± 0.085 | 1.07 ± 0.22 | 0.927 ± 0.033 | 1.06 ± 0.091 | 0.883 ± 0.12
17 | Cc1ccc(S(=O)(=O)NC(=O)NN2CC3CCCC3C2)cc1 (stereo not given) | 0.95 ± 0.063 | 0.999 ± 0.044 | 0.974 ± 0.052 | 1.07 ± 0.071 | 0.9645 ± 0.0035
18 | COc1ccc(-c2cc(=O)c3c(O)cc(O[C@H]4O[C@H](CO[C@@H]5O[C@@H](C)[C@H](O)[C@@H](O)[C@H]5O)[C@@H](O)[C@H](O)[C@H]4O)cc3o2)cc1 | 0.995 ± 0.079 | 0.88 ± 0.1 | 0.979 ± 0.059 | 1.02 ± 0.029 | 0.9475 ± 0.00071
19 | O=C(/C=C/c1ccccc1)c1ccc(O)cc1O | 1 ± 0.025 | 0.984 ± 0.0071 | 0.99 ± 0.028 | 1.12 ± 0.071 | 1.07 ± 0.014
20 | O=C(O[C@@H]1Cc2c(O)cc(O)cc2O[C@@H]1c1cc(O)c(O)c(O)c1)c1cc(O)c(O)c(O)c1 | 1.03 ± 0.035 | 1.01 ± 0.048 | 1.08 ± 0.014 | 0.974 ± 0.037 | 0.916 ± 0.014
21 | CN(C)CCOC(=O)COc1ccc(Cl)cc1 | 0.979 ± 0.0085 | 0.991 ± 0.083 | 0.956 ± 0.052 | 1.21 ± 0.14 | 1.14 ± 0.05
22 | C/C1=C2/[N-][C@H]([C@H](CC(N)=O)[C@@]2(C)CCC(=O)NC[C@@H](C)OP(=O)([O-])O[C@H]2[C@@H](O)[C@@H](n3cnc4cc(C)c(C)cc43)O[C@@H]2CO)[C@]2(C)N=C(/C(C)=C3N=C(/C=C4N=C1[C@@H](CCC(N)=O)C\4(C)C)[C@@H](CCC(N)=O)[C@]\3(C)CC(N)=O)[C@@H](CCC(N)=O)[C@]2(C)CC(N)=O.[CH2-][C@H]1O[C@H](n2cnc3c(N)ncnc32)[C@@H](O)[C@H]1O.[Co+3] | 0.933 ± 0.021 | 0.964 ± 0.18 | 0.998 ± 0.045 | 0.968 ± 0.13 | 0.971 ± 0.2
23 | Cc1ccccc1C(OCCN(C)C)c1ccccc1 (stereo not given) | 1.07 ± 0.13 | 0.894 ± 0.15 | 1.01 ± 0.039 | 1.085 ± 0.0071 | 1.12 ± 0.085
24 | NC[C@H]1CC[C@H](C(=O)O)CC1 | 0.995 ± 0.022 | 1.025 ± 0.0071 | 1.02 ± 0.014 | 0.927 ± 0.1 | 0.981 ± 0.028
25 | CCOC(=O)[C@H](CCc1ccccc1)N[C@H]1CCc2ccccc2N(CC(=O)O)C1=O | 0.871 ± 0.1 | 0.899 ± 0.068 | 1.02 ± 0.067 | 1.045 ± 0.0071 | 1.01
26 | O=C(O)C1CC([C@@H]2CCCCN2)CN2CCCCC12 (stereo not given in full) | 1.03 ± 0.11 | 1.03 ± 0.17 | 0.981 ± 0.015 | 1.07 ± 0.064 | 1 ± 0.064
27 | CC1(C)CC[C@]2(C(=O)O)CC[C@]3(C)C(=CC[C@@H]4[C@@]5(C)CC[C@H](O)[C@@](C)(CO)[C@@H]5CC[C@]43C)[C@@H]2C1 | 0.995 ± 0.16 | 1.025 ± 0.0071 | 1.01 ± 0.04 | 0.99 ± 0.042 | 0.975 ± 0.078
28 | O=C(O)c1nc2cc(Cl)c(Cl)cc2nc1O | 0.95 ± 0.16 | 0.957 ± 0.046 | 1.03 ± 0.028 | 0.831 ± 0.0014 | 0.951 ± 0.098
29 | COc1cc2nc(N3CCN(C(=O)c4ccco4)CC3)nc(N)c2cc1OC | 1.01 ± 0.097 | 1.02 ± 0.036 | 1.01 ± 0.018 | 1.11 ± 0.014 | 1.09 ± 0.028
30 | CCCCCCCCCc1ccc(OCCOCCOCCOCCOCCOCCOCCOCCOCCO)cc1 | 0.985 ± 0.064 | 0.947 ± 0.036 | 0.998 ± 0.032 | 1 ± 0.18 | 0.904 ± 0.088
